The record followed here is PubChem BioAssay (EPA / NIEHS).

By AC50 is commonly meant the midpoint of the concentration-response curve, whichever way the signal moves.

The source made the active and inactive calls. How the source made its calls: active means hit-call score of the fitted dose curve at least 0.9, where 1 is the maximum; inactive means score below 0.9.

Read-out in this test: Plasminogen activator inhibitor-1 (PAI1), SERPINE1 (gene 5054)
The test can be described thus: BSK_hDFCGF_PAI1: BioMAP Diversity Plus: hDFCGF Assay for Plasminogen activator inhibitor-1 (PAI1) Biomarker Activity (AID 2283066). The following applies: primary human foreskin fibroblasts; actives raise or lower the signal. The method in brief: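 PAI-1 levels, determined by ELISA, served as the endpoint in human foreskin fibroblast cultures exposed to compound for 24 h, with DMSO as baseline.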
As to `OCc1c[nH]c2ccccc12`, the AC50 is 4.75 µM (active). Turning to `c1ccc2cc3ccccc3cc2c1`, the result was inactive. As for `COc1cc(C(C)C)c2c(c1)S(=O)(=O)N(COc1cc(=O)n3cccc(OCCN4CCCCC4)c3n1)C2=O`, the AC50 was 6.38 µM (active). Consider `O=S(=O)(O)CCC(F)(F)C(F)(F)C(F)(F)C(F)(F)C(F)(F)C(F)(F)F`, for which the outcome was inactive.

On to `Cc1nccn1-c1ccc(Sc2cccc(C3(C(N)=O)CCOCC3)c2)cc1`, for which the result was inactive. With `CC(C)CC(C)O` (configuration not stated), the outcome was inactive. For `NC(=O)NN=Cc1ccc([N+](=O)[O-])o1`, the result was inactive.

For `c1ccc(C(O[C@@H]2CCCN(CCc3ccc4c(c3)OCO4)C2)c2ccccc2)cc1`, the AC50 is 20 µM (active). Regarding `CCCCOC(=O)c1ccccc1`, the result was inactive. Regarding `FC(F)(F)C(F)(F)C(F)(F)C(F)(F)C(F)(F)C(F)(F)I`, the result was inactive. `NC(=O)N1c2ccccc2C=Cc2ccccc21`: the outcome was inactive. In the case of `Cc1nc(-c2ccccn2)ncc1C(=O)Nn1cc(C)c2cc(F)ccc21`, the result was inactive.

For the compound `O=C(O)[C@H](O)[C@@H](O)C(=O)O`, the result was inactive.

With `Cc1cccc(O)c1C`, the outcome was inactive. Consider `C[Si](C)(C)C(F)(F)C(F)(F)C(F)(F)F`, for which the outcome was inactive. `CCOC(N)=O`: the result was inactive. Regarding `OC[C@H]1O[C@@H]2O[C@H]3[C@H](O)[C@@H](O)[C@@H](O[C@H]4[C@H](O)[C@@H](O)[C@@H](O[C@H]5[C@H](O)[C@@H](O)[C@@H](O[C@H]6[C@H](O)[C@@H](O)[C@@H](O[C@H]7[C@H](O)[C@@H](O)[C@@H](O[C@H]1[C@H](O)[C@H]2O)O[C@@H]7CO)O[C@@H]6CO)O[C@@H]5CO)O[C@@H]4CO)O[C@@H]3CO`, the result was inactive.
